According to PubChem BioAssay (NCI):
Compounds without any hit were thinned out: in the full panel of roughly 83,000, 20% have a hit.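 Assay: single dose, 48 h. Readout: percent growth (0 = no net growth; negative = cell death). Active: <10.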 Unmarked numbers belong to inactive results. Active and inactive are the calls of the source.

What was measured:
Assay in all cases: NCI-60 one-dose screen, 48 h (100 = growth as untreated, 0 = no growth, -100 = all killed)
Conditions in all cases: 10 µM unless noted
HCT-15 colon = tested on: HCT-15 colon
HT29 colon = tested on: HT29 colon
SNB-75 CNS = tested on: SNB-75 CNS
SNB-19 CNS = tested on: SNB-19 CNS
U251 CNS = tested on: U251 CNS
PC-3 prostate = tested on: PC-3 prostate
SK-MEL-5 melanoma = tested on: SK-MEL-5 melanoma
UACC-62 melanoma = tested on: UACC-62 melanoma
LOX IMVI melanoma = tested on: LOX IMVI melanoma
SK-MEL-28 melanoma = tested on: SK-MEL-28 melanoma

| Structure (SMILES) | growth (HCT-15 colon) | growth (HT29 colon) | growth (SNB-75 CNS) | growth (SNB-19 CNS) | growth (U251 CNS) | growth (PC-3 prostate) | growth (SK-MEL-5 melanoma) | growth (UACC-62 melanoma) | growth (LOX IMVI melanoma) | growth (SK-MEL-28 melanoma) |
| --- | --- | --- | --- | --- | --- | --- | --- | --- | --- | --- |
| N=C1/C(=C2\NC3C=CC=CC3S2)C(c2ccc(Cl)cc2)C2C(=O)N(c3ccccc3)C(=S)N12 (stereo not given) | 110% | 107% | 106% | 96.6% | 101% | 94.3% | 99.4% | 94.1% | 98.2% | 103% |
| CC[C@H](C)[C@H](NC(=O)[C@@H](N)CCC(N)=O)C(=O)N[C@@H](Cc1ccc(O)cc1)C(=O)N[C@@H](CCCCN)C(=O)N[C@@H](CCCCN)C(=O)N[C@@H](Cc1ccc(O)cc1)C(=O)N[C@@H](CCCNC(=N)N)C(=O)N[C@H](C(=O)N[C@@H](Cc1c[nH]c2ccccc12)C(=O)N[C@@H](Cc1ccc(O)cc1)C(=O)N[C@@H](CCCNC(=N)N)C(=O)N[C@@H](CCCCN)C(=O)N[C@@H](C)C(=O)N[C@@H](Cc1c[nH]c2ccccc12)C(=O)N[C@@H](CCCCN)C(=O)N[C@H](C(=O)N[C@@H](CC(C)C)C(=O)NCC(=O)N[C@@H](CCCCN)C(=O)N[C@H](C(N)=O)C(C)C)C(C)C)[C@@H](C)O | 4.9% (active) | 63.6% | 15.5% | 49.3% | 23.7% | -37% (active) | -38% (active) | -71.2% (active) | 69.8% | 16.3% |
| Cc1ccc(S(=O)(=O)OC[C@@]2(C)CC[C@]3(C)CC[C@]4(C)C(=CC[C@@H]5[C@@]6(C)CCCNC(C)(C)[C@@H]6CC[C@]54C)[C@@H]3C2)cc1 | -89.7% (active) | -88.2% (active) | -57.1% (active) | -16.7% (active) | -89.6% (active) | -10.3% (active) | 40.1% | -69.2% (active) | -99.5% (active) | 55.6% |
| COc1ccc(NC(=O)Nc2ccccc2CNc2nc(Nc3ccc(OCCN4CCCC4)cc3)ncc2Cl)cc1 | 5.09% (active) | 3.08% (active) | -47.8% (active) | 33.9% | -15.2% (active) | 23.3% | -40.6% (active) | -53.4% (active) | -99% (active) | -77.7% (active) |
| N=c1ccccn1CCO | 87% | 97.3% | 113% | 93.5% | 109% | 92.7% | 104% | 98.1% | 104% | 108% |
